Assay outcomes as filed in PubChem BioAssay.
Only some compounds are listed: those with a hit (about 1.1% of all), similar ones and a draw of the others.
SRC2 inh – inhibition of GAL4-SRC2 driven luciferase reporter, primary screen, SRC2 inhibitor project, cell-based, luminescence. Nuclear receptor coactivator 2 (Homo sapiens), Q15596. HEK293 GAL4-SRC2 luciferase reporter. inhibition, % at 9 µM. 370,000 compounds, 0.17% hits. AID 651957, 2012;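 active = inhibition above the mean inhibition of all tested compounds plus 3 SD, set per campaign, cut at about 52% in these data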;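 note: 0% = DMSO treated cells and 100% = cells given Gossypol at 36 µM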
NCOA3 inh – SRC3 coactivator transcriptional activity inhibitors, primary screen, cell-based, luminescence; HEK293 GAL4-SRC3 luciferase reporter; inhibition, % at 3.6 µM; 360,000 compounds, 0.17% hits;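 active = inhibition above a per-campaign cutoff, the mean of all compounds plus 3 SD, cut at about 60% in these data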;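 note: 0% = DMSO-treated cells and 100% = gossypol-treated cells at 36 µM; higher means less SRC3-driven luciferase light from the GAL4 reporter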
Target sequence (Q9Y6Q9 whole entry, looked up, the tested form may be a part): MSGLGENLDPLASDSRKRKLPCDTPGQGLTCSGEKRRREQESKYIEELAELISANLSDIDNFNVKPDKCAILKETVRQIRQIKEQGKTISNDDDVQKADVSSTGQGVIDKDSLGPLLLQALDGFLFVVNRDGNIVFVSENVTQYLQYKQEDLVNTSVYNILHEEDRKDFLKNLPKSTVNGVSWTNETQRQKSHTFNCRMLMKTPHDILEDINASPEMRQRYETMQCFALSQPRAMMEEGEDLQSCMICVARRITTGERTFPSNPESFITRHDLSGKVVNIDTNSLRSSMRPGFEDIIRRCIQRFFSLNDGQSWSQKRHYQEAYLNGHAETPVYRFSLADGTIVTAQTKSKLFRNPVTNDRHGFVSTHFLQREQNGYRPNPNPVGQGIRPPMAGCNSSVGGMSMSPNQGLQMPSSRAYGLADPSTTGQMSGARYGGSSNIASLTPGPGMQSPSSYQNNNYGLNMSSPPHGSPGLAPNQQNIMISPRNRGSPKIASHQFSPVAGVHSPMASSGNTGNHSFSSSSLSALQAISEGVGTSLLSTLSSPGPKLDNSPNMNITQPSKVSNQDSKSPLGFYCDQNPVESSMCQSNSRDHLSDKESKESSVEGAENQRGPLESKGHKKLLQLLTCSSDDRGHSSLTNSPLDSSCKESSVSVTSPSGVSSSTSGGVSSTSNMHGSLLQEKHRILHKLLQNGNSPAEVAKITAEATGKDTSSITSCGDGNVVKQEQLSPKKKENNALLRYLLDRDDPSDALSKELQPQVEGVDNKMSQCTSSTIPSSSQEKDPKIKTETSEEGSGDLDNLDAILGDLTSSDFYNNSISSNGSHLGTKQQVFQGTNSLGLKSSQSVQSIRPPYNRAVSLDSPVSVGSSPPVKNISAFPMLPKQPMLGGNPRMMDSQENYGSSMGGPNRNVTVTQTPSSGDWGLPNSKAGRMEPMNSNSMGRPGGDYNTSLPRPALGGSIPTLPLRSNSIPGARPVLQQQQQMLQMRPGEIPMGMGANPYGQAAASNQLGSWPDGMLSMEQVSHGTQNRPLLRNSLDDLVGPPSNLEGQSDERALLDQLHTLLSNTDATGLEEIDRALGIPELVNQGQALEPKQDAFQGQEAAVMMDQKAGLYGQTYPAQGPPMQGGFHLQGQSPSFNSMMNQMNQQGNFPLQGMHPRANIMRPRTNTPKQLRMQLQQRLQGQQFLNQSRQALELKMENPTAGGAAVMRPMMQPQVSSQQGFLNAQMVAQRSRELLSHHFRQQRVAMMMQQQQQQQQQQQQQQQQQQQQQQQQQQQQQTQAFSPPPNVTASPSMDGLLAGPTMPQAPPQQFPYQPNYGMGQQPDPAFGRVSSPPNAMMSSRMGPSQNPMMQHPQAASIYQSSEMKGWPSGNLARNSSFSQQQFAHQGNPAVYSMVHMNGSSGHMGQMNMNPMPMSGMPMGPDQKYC
COUP-TFII inh – NR2F2 transcriptional activity inhibitors, primary screen, cell-based, luciferase reporter, HEK293T, luminescence. COUP transcription factor 2 (Homo sapiens), P24468. HEK293T NGFI-A luciferase reporter. inhibition, % at 8.6 µM. 370,000 compounds, 0.7% hits. AID 686940, 2013;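 active = inhibition above a per-plate cutoff, mean inhibition of test wells between control levels plus 3 SD, cut at about 38% in these data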;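 note: cells cotransfected with COUP-TFII expression vector driving the NGFI-A reporter; 0% = median of COUP-TF2 test wells and 100% = reporter-only cells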
GalR3 antagonist – GalR3 antagonists in HEK293 cells, primary screen, cell-based, fluorescence readout | Galanin receptor type 3 (Homo sapiens), O60755 | inhibition, % at 3 µM | 360,000 compounds, 0.44% hits | HEK293 GalR3-CNG cAMP membrane potential fluorescence; galR3 body fused to GalR1 C-terminus;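 active = inhibition above the screen-wide average plus 3 SD, cut at about 13% in these data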;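 note: forskolin and galanin both at EC90 stimulate the cells; cAMP rise reported by CNG channel membrane potential dye signal; 0% = forskolin plus galanin with DMSO and 100% = forskolin alone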
NCOA1 inh – SRC1 coactivator transcriptional activity inhibitors, primary screen, cell-based, luminescence | Nuclear receptor coactivator 1 (Homo sapiens), Q15788 | HEK293 GAL4-SRC1 luciferase reporter | inhibition, % at 3.6 µM | 360,000 compounds, 0.12% hits | AID 588354, 2011;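 active = inhibition above the campaign mean plus 3 SD, with each screening campaign given its own cutoff, cut at about 60% in these data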;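 note: 0% = DMSO treated cells and 100% = gossypol at 36 µM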
LRH-1 inv ag – LRH-1 (NR5A2) inverse agonists, primary screen, cell-based, luminescence, HEK293T, StAR-luciferase reporter. LRH-1 transfected, 24 h. 360,000 compounds, 0.13% hits. inhibition, % at 3.6 µM. AID 602396, 2012. Nuclear receptor subfamily 5 group A member 2 (Homo sapiens), O00482;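 active = inhibition above the mean inhibition of all tested compounds plus 3 SD, cut at about 73% in these data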;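 note: 0% = DMSO wells and 100% = reporter-only cells lacking LRH-1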
GalR3 conf – GalR3 antagonist hit confirmation, cell-based, fluorescence, triplicate. shares compounds with GalR3 antagonist. HEK293 GalR3 CNG cAMP biosensor, membrane potential fluorescence; galR3 fused to GalR1 carboxy tail; challenged with forskolin and galanin at EC90. inhibition, % at 3 µM. 1,600 compounds, 59% hits. AID 652245, 2013;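 active = inhibition above the primary screen's cutoff, the mean inhibition of all screened compounds plus 3 SD, cut at about 13% in these data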;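 note: 0% = forskolin plus galanin and 100% = forskolin alone with DMSO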
CNG parental – nonspecific cAMP agonists in parental HEK-CNG cells, counter-screen for GalR3 antagonist project, cell-based, fluorescence, high throughput; shares compounds with GalR3 antagonist; HEK293-CNG parental cells, cAMP membrane potential fluorescence; normalised: DMSO wells 0%, forskolin wells 100%; activation, % at 3 µM; 1,600 compounds, 10% hits; in the data active = activation above about 1.3%
* marks the source's active call; other numbers are inactive results; · = not tested or not shown.

SMILES	SRC2 inh	NCOA3 inh	COUP-TFII inh	GalR3 antagonist	NCOA1 inh	LRH-1 inv ag	GalR3 conf	CNG parental
Cc1cc(-c2ccc(C)c(S(=O)(=O)NCC3CCN(Cc4cccc(F)c4)CC3)c2)on1	2	-1	-4	-7	-4	7	·	·
FC(F)(F)c1ccccc1CN1CCCc2nc(-c3ccc(Br)cc3)ccc21	-67	·	-21	-4	·	·	·	·
O=C(NC1CCCCN(Cc2cccc(F)c2)C1=O)c1cccc(C(F)(F)F)c1 (stereo unspecified)	2	·	-3	·	·	·	·	·
Cc1ccc(S(=O)(=O)N(C)[C@H]2C[C@H]3c4[nH]c5cccc(-c6ccccc6)c5c4CCN3C(=O)[C@H]2[C@H](C)O)cc1	13	·	14	-7	·	·	·	·
COc1ccc(N(CC(=O)N/N=C/c2ccc(OC)c(OC)c2)S(=O)(=O)c2ccccc2)cc1	-17	-8	-9	14*	-53	-2	34*	0
Cn1c(=O)c2c(nc(NC3CCCCC3)n2Cc2ccccc2)n(C)c1=O	-1	-25	6	0	2	0	·	·
Cc1ccc(NC(=O)CSc2ncn[nH]2)cc1S(=O)(=O)N1CCOCC1	-4	3	14	18*	6	-10	8	0
CCCCn1c(=O)[nH]c(=O)c2c1nc(Cn1ncc(Cl)c(Cl)c1=O)n2CCC	-15	8	-6	23*	-7	-1	20*	0
COc1cc(OC)c(C#N)c(S(=O)(=O)Cc2ccccc2)c1	0	9	0	-5	-4	8	·	·
COc1cc(C(=O)O[C@H]2CC(C)=CC[C@@]3(C)CC[C@@](O)(C(C)C)[C@H]23)ccc1O	-6	-18	-3	26*	8	17	21*	0
CCN1CCN(Cc2ccc(NC(=O)c3ccc(C)c(NC(=O)c4ccc5n[nH]nc5c4)c3)cc2C(F)(F)F)CC1	-8	-7	8	-6	3	-6	·	·
CCOC(=O)C1=C(C(=O)OCC)C2N(Cc3ccc(C#N)cc3)c3ccccc3[C@@]23C[C@@H](C(=O)OC)N(S(=O)(=O)c2c(C)noc2C)C3=N1 (stereo partly specified)	-20	·	2	-3	·	·	·	·
CC(C(=O)Nc1ccc2[nH]c(=O)[nH]c2c1)N1CCN(Cc2ccc3c(c2)OCO3)CC1 (stereo unspecified)	8	17	-16	13*	2	-3	13*	0
COc1cccc(/C=N/Nc2nccnc2Cl)c1O	5	44	-60	-5	8	32	·	·
COc1ccc(C2=NN(C(=O)c3cccs3)C(O)(C(F)(F)F)C2)cc1 (stereo unspecified)	-27	-15	0	88*	-35	-2	94*	1
COc1cccc(Cn2nc(C(=O)O)c3ccccc3c2=O)c1	-26	10	0	19*	-2	19	16*	0
O=C1COc2ccc(S(=O)(=O)CCC(=O)N3CCN(c4cccc(Cl)c4)CC3)cc2N1	-2	-2	4	-11	-11	-18	·	·
NC1=[N+](Cc2ccccc2)C[C@H]2C(=C3CCCC[C@H]3n3c(=O)n(-c4ccccc4)c(=O)n32)N1	1	·	-4	·	·	·	·	·
CCOc1cc(C2C3=C(CC(C)(C)CC3=O)Nc3n[nH]c(C)c32)ccc1O (stereo unspecified)	-2	11	-8	31*	4	4	40*	0
FC(F)(F)c1ccncc1-c1nnnn1-c1ccc(Cl)cc1	-8	13	12	-1	4	30	·	·
COc1ccc(C=O)c2[nH]c3c(Cl)ncnc3c12	-31	-2	1	14*	9	4	29*	0
COc1ccc(N2CCN(C(=O)CSc3nnc4n3C(C)(C)Cc3ccccc3-4)CC2)cc1	-32	-4	-8	-4	-13	5	·	·
CCN1Cc2nnn(Cc3ccccc3)c2-c2cc(N3CCCC3)ccc2S1(=O)=O	-1	·	-4	·	·	·	·	·
COCOc1cc(O)c(C(=O)/C=C/c2ccccc2)c(OCOC)c1	4	21	18	22*	5	-7	20*	0
COC(=O)C1CN(Cc2ccc(F)cc2)CCS(=O)(=O)N1Cc1cn(Cc2ccc(Cl)cc2)nn1 (stereo unspecified)	5	·	13	·	·	·	·	·
SMILES	SRC2 inh	NCOA3 inh	COUP-TFII inh	GalR3 antagonist	NCOA1 inh	LRH-1 inv ag	GalR3 conf	CNG parental
O=C(NCCN1CCC(Cc2ccccc2)CC1)C1CCCN(S(=O)(=O)c2ccc(Cl)s2)C1 (stereo unspecified)	28	·	25	·	·	·	·	·
COC(=O)CSc1nc(N)c(C#N)c(-c2ccc(O)cc2)c1C#N	-24	-3	-21	45*	-2	19	74*	1
Fc1ccc(-c2cc(-c3nnc4sc(-c5cccs5)nn34)[nH]n2)cc1	-22	·	1	·	·	·	·	·
O=Cc1cn(-c2ccccc2)nc1-c1ccccc1	-28	-36	0	-7	-17	-38	·	·
CC(C)CC(=O)/C(=C\c1ccc(Cl)cc1Cl)n1cncn1	·	71*	·	·	47	27	·	·
Cc1ccc(NC(=O)C2CCN(c3nnc(-n4cccc4)s3)CC2)cc1C	2	·	17	·	·	·	·	·
CCCC(=O)OCCNc1cc(Sc2nccn2C)c2nonc2c1[N+](=O)[O-]	10	19	2	40*	-13	-14	24*	0
N#Cc1cccc(OC[C@@H](O)CN2CCC(C(O)(c3ccccc3)c3ccccc3)CC2)c1	-20	·	-11	·	·	·	·	·
Cc1ccc2c(c1)C1CS(=O)(=O)N(Cc3ccc(F)cc3)CN1C2 (stereo unspecified)	-6	·	26	·	·	·	·	·
CCOc1ccc(-n2c(SCc3ccc(C#N)cc3)nnc2-c2cccnc2)cc1	4	3	8	63*	-4	4	·	·
COc1cccc(NC(=S)N(CCCN2CCCC2)Cc2ccco2)c1	-4	16	6	21*	-2	-24	1	1
C=CCN1[C@H](CC(C)C)COc2cc(N3CCCC3)ccc2S1(=O)=O	21	·	1	·	·	·	·	·
Cc1ccc(/C=C/C(=O)Nc2ccccc2C(N)=O)cc1	-37	-70	-47	·	-88	-115	4	0
